# Source: PubChem
# Compounds with a hit are over-represented: about 7.2% of the library has one in this group of screens.
# Sm TGR inh – blocks Schistosoma mansoni thioredoxin glutathione reductase; purified TGR, DTNB reduction, TNB absorbance 405 nm; 3% of 360,000 active; Potency, µM (titrated, usually from 114 µM), most hits filed as inhibitors; AID 485364; further: nearly all actives have a fitted effect of over 60% in size
#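 First, TGR (20 nM dispensed) and NADPH were mixed with compound. Second, a 15 min room-temperature incubation followed. Third, further NADPH and then DTNB were added to start the reaction. Finally, TNB absorbance was monitored kinetically.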
# LASV entry inh – Lassa virus entry inhibition | Lassa virus pseudotype entry inhibition, cell reporter | Potency, µM (doses to about 37.9 µM), hits mostly inhibitors | 1.2% of 300,000 active; calls by dose curve; tested in HEK293 cells; further: nearly all actives have a fitted effect of over 50% in size
# RE007 growth inh – less growth of the S. pombe RE007 Vpr strain; 0.21% of 360,000 active; AID 651644; S. pombe RE007 Vpr strain, BacTiter-Glo ATP luminescence, 24 h; Potency, µM (top dose mostly 92.2 µM), most hits filed as inhibitors; active means well fitted falling curve with a large enough effect; inconclusive means small, poorly fitted or top-dose-only effect; inactive means no such curve, though single readings can be large or run the other way; further: nearly all actives have a fitted effect of over 50% in size
#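 Fission yeast RE007 carrying one integrated HIV-1 vpr copy, seeded at OD 0.01 in PMG+AL medium with 23 nL pinned compound. Grown 24 h at 30 degrees; viability read by BacTiter-Glo luminescence after 5 min.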
# FMDV inh – foot and mouth disease virus antiviral activity | 1.2% of 410,000 active | Potency, µM (doses to about 57.9 µM), usual class: inhibitors | FMDV antiviral cell-based qHTS | AID 1159524; calls by dose curve; tested in HEK293T cells; further: read-out not given here; nearly all actives have a fitted effect of over 45% in size
# MARV entry inh – blocks Marburg virus binding to or entry into cells; Marburg virus pseudotyped entry inhibition, cell reporter; Potency, µM (series often up to 37.8 µM), hits mostly inhibitors; 1.8% of 300,000 active; AID 540276; calls by dose curve; tested in HEK293 cells
# HCV inhibitor – HCV inhibition; 3.4% of 340,000 active; Potency, µM (doses to about 41.8 µM), hits mostly inhibitors; Huh7.5.1 HCVcc-Cre infection, luciferase reporter, 44 h
#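 Compounds are dispensed onto cells plated 4 h earlier at 1,000 per well, with HCVcc-Cre virus (about 0.5 moi) added next. Following 44 h of culture, luminescent signal is measured for 15 sec after 15 min with substrate at room temperature.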
# A number is an active result; n = inactive; u = inconclusive; x = no result shown; ! = not active in a repeat; [ ] = remark or other dose. Unless noted, the call rests on the fitted dose curve; in most records, active means well fitted curve in the direction sought with a large enough effect; inconclusive means small, poorly fitted or top-dose-only effect, or another doubt; inactive means no such curve, though single readings can be large; an effect the other way counts as inactive or inconclusive.
SMILES,Sm TGR inh,LASV entry inh,RE007 growth inh,FMDV inh,MARV entry inh,HCV inhibitor
COC(=O)c1cc(NC(=O)c2c(-c3ccccc3)noc2C)ccc1N1CCOCC1,n,n,n,n,n,n
c1ccc(-n2nnnc2Sc2ncnc3sc4c(c23)CCCC4)cc1,n,u,n,28.2µM,u,n
CC1CCN(S(=O)(=O)c2ccc(NC(=O)Cc3ccc(S(=O)(=O)N4CCOCC4)s3)cc2)CC1,79µM,n,n,u,u,u
Cn1ncc2c(N3CCC(Cc4ccccc4)CC3)ncnc21,x,n,n,20µM,n,u
Cc1cc(-c2ccc(C)c(S(=O)(=O)N(C(C)C)C3CCCCC3)c2)on1,n,n,x,n,x,x
CC(=O)/C=C/c1ccccc1Oc1c(F)c(F)nc(F)c1F,n,x,n,32µM,x,n
CC(=O)Nc1ccc(/C(C)=N/NC(=O)C2CC2c2ccccc2)cc1 (configuration not stated),n,0.018µM,n,n,n,n
CCc1ccc(N2CSC3=C(C#N)C(c4cccs4)CC(=O)N3C2)cc1 (configuration not stated),n,n,n,n,u,u
CC1(C)OC(=O)C(=CC2=NCCC2)C(=O)O1,x,x,x,x,n,x
CC(N)C(=O)OC(C)(C)Cc1ccc(Cl)cc1 (configuration not stated),n,u,n,n,10µM!,n
O=C(OCc1ccccc1Cl)c1ccc(-c2nnn(Cc3ccccc3)n2)cc1,n,n,x,n,n,x
C[C@H](O)[C@@H]1C(=O)N2CCc3ccc(-c4cccc(F)c4)cc3[C@@H]2C[C@@H]1N(C)C(=O)Nc1ccccc1,x,x,n,n,x,n[8.37 µM]
O=C(CCCN1C(=O)c2cccnc2Oc2ccc(Cl)cc21)N1CCCCC1,12.6µM,x,n,n,x,n
Cc1ccc(CN(Cc2ccco2)C(=O)COc2ccc(Cl)cc2)o1,n,n,x,n,n,x
CCc1ccc2[nH]c(=O)c(C(c3nnnn3CC3CCCO3)N3CCCc4ccccc43)cc2c1 (configuration not stated),35µM,n,n,n,9.2µM,n
CCCNC(=O)C1(C)CCN(Cc2cc(C(F)(F)F)ccc2Cl)C1 (configuration not stated),x,x,n,n,x,x
CC1(C)Cc2noc(N)c2C(C)(C)N1O,2.82µM,n,n,n,n,n
COc1cc(=O)n2c(c1C(=O)NCc1ccco1)CCN(Cc1ccc3nsnc3c1)CC2,x,x,x,n,x,x
O=C(NCC(c1cccs1)S(=O)(=O)c1cccs1)c1cccc(F)c1 (configuration not stated),20µM,n,x,n,x,x
CC(C)(C)NC(=O)C(=O)NC(=O)c1c(F)cccc1Cl,n,n,n,n,n,n
CCc1ccc(NC(=O)c2cnc(N3CCN(c4ccccn4)CC3)c3ccccc23)cc1,n,u,n,11.2µM,u,4.47µM
CSc1ccc(C(O)c2ncc(-c3cccc(OCc4ccccc4)c3)[nH]2)cc1 (configuration not stated),x,x,n[18.4 µM],n,x,x
CCOc1ccc(C(c2c(O)cc(C)n(CCOC)c2=O)N2CCN(c3ccc(F)cc3)CC2)cc1 (configuration not stated),5.6µM,n,x,n,x,x
Cc1ccc(S(=O)(=O)N(C)C)cc1NC(=S)Nc1ccc2cn[nH]c2c1,18µM,n,n,n,n,n
CCc1ccc(-n2nc(CO)c(C(=O)NCCCc3ccccc3)n2)cc1,n,n,x,n,n,x
SMILES,Sm TGR inh,LASV entry inh,RE007 growth inh,FMDV inh,MARV entry inh,HCV inhibitor
O=C(O)C(c1ccccc1)N1C(=O)/C(=C\c2ccc(-c3ccccc3Cl)o2)SC1=S (configuration not stated),14.1µM,n,n,u,n,n
Cc1cc(C)n(CCc2nc(-c3cccs3)cs2)n1,n,n,n,n,n,n
c1coc(-c2ccc3ncnc(NCc4cccs4)c3c2)c1,32µM,x,x,x,x,x
COc1ccccc1CNC(=O)COC(=O)c1c(C)nn(-c2ccccc2)c1Cl,n,x,n,n,x,11µM
Cc1cccc(NC(=O)c2nc[nH]c2C(=O)N[C@@H](C)CO)c1,x,x,n,n,x,x
CCc1ccccc1NC(=O)CNC(=O)c1cccc(S(=O)(=O)N2CCN(Cc3ccccc3)CC2)c1,n,n,n,n,u,10µM
N#C/C(=C\c1ccc([N+](=O)[O-])cc1)c1ccccn1,n,n,n,n,n,n
CC(C)Oc1ccc(CNC(=O)CCCN2C(=O)c3cccnc3Oc3ccc(Cl)cc32)cc1,n,n,x,n,x,x
